# Bioassay records (PubChem)
# Shown are actives, neighbours in structure and some others; about 3.8% of the full set was active somewhere.
# NTR1 ag – activates human neurotensin receptor 1. NTR1-U2OS beta-arrestin-GFP spot imaging, agonist mode. hit rate 0.17% among 330,000. activation, % at 20 µM. P30989;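 active = activation at or above 40% of the spot to cytoplasm intensity ratio, with at least 20 cells analyzed; inconclusive = wells under 20 cells, flagged as cytotoxic or low count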;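 note: 0% = DMSO without peptide and 100% = 100 nM NTR1 peptide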
# Beta cell apopt – beta cell apoptosis inhibition; protection from apoptosis, % (concentration not given with the values); INS-1E cytokine-induced death, ATP luminescence, 48 h; percent of positive-control rescue, neutral wells zero; hit rate 0.8% among 300,000;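 active = Every replicate reaches about 75%, or at least half do and their mean reaches it too, limit read from the data; inconclusive = At least half of replicates reach the limit but their mean does not; inactive = Under half of replicates reach the limit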;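 note: 0% = cytokine-treated negative control wells and 100% = positive control rescue; higher means more ATP so stronger rescue from cytokine killing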
# 697 NFkB inh – inhibitors of the PMA/ionomycin-induced NF-kB reporter in 697 B cells | inhibition, % at 4 µM | hit rate 0.33% among 330,000 | 697 B-cell NF-kB luciferase reporter, 16 h; in the data active = inhibition above about 35%
# A1 inh – inhibitors of the anti-apoptotic protein A1, read as caspase activation | MEF A1-2A-BIM cells, Caspase-Glo 3/7 luminescence, 3 h; percent of clofoctol response, vehicle zero | caspase activation, % (concentration not given with the values) | hit rate 0.066% among 330,000;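 active = over half of replicate activation scores above 10%, or exactly half above 10 with the replicate mean above 10; inconclusive = replicate mean below 10 yet half the replicates above 10; inactive = over half of replicates below 10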
# Jurkat NFkB inh – lowers PMA/ionomycin-induced NF-kB signal in Jurkat cells; AID 435003; inhibition, % at 4 µM; PMA/ionomycin-induced NF-kB luciferase reporter, luminescence; hit rate 0.53% among 330,000; in the data active = inhibition above about 50%
# Mdm2 MdmX PPI – disrupts the human Mdm2-MdmX interaction; O15151+Q00987; SaOS-2 split-luciferase Mdm2/MdmX complementation, luminescence; inhibition, % at 8 µM; hit rate 3% among 330,000; AID 485346;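 active = inhibition of at least 50% at 8 µM in the primary screen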
# Target sequence (O15151 whole entry, looked up): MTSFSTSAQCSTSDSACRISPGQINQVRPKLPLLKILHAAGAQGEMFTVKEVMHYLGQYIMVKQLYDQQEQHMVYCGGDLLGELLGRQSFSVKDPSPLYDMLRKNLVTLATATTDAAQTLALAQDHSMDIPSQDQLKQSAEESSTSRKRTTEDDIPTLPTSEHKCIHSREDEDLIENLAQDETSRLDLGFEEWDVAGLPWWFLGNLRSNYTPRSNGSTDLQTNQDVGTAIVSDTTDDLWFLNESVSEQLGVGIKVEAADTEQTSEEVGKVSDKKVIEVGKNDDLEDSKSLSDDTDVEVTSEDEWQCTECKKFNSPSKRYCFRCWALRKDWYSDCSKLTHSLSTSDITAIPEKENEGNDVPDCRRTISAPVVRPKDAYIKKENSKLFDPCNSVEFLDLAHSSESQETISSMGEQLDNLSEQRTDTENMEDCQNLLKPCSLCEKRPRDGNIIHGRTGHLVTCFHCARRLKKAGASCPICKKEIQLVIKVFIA
# Target sequence (Q00987 whole entry, looked up): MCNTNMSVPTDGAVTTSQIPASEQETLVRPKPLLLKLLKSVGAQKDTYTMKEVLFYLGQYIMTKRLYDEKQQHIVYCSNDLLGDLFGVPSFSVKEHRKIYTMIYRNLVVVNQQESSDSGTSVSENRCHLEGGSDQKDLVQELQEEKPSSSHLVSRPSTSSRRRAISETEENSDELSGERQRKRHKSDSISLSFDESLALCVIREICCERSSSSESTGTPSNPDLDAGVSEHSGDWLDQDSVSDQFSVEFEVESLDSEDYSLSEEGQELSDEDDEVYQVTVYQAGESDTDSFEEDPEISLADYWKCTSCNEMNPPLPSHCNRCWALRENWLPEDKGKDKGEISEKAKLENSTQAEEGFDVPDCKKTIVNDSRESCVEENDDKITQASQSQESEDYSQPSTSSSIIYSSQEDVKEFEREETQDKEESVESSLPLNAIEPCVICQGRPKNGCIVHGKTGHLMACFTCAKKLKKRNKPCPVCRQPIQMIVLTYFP
# Jurkat NFkB conf – inhibitors of the PMA/ionomycin-induced NF-kB reporter in Jurkat cells, retest. Jurkat NF-kB luciferase, 16 h. shares compounds with Jurkat NFkB inh. AID 435020. inhibition, % at 4 µM. hit rate 27% among 2,700;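 active = inhibition reaching about 45% at 4 µM in either replicate, limit read from the data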;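 note: plate controls were PMA/ionomycin stimulated DMSO wells for no effect and unstimulated DMSO wells for full effect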
# 697 NFkB conf – inhibitors of the PMA/ionomycin-induced NF-kB reporter in 697 B cells, retest | shares compounds with 697 NFkB inh | 697 B-cell NF-kB luciferase, 16 h | inhibition, % at 4 µM | hit rate 35% among 2,000 | AID 449746; in the data active = inhibition mostly above about 28%, no sharp cut-off; inactive = mostly below about 22%
# Mdm2 MdmX conf – confirmation of human Mdm2/MdmX interaction inhibitors | Mdm2-MdmX binding, luminescent assay | hit rate 55% among 10,000 | AID 489028 | shares compounds with Mdm2 MdmX PPI | inhibition, % at 8 µM; in the data active = inhibition above about 40%
# Full FLuc ctr – counter-screen for Mdm2/MdmX inhibitors: full-length luciferase | SaOS-2 full-length luciferase counterscreen, luminescence | shares compounds with Mdm2 MdmX PPI | inhibition, % at 8 µM | hit rate 77% among 6,200;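 active = mean inhibition at 8 µM reaching about 37%, which flags the compound as non-specific, limit read from the data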;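 note: p53-null SaOS-2 cells with luciferase driven by a doxycycline-inducible promoter; compound on cells about two nights before reading with doxycycline added after day one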
# NTR1 ag confirm – NTR1 (human) agonism, confirmed; shares compounds with NTR1 ag; activation, % at 20 µM; hit rate 38% among 480; NTR1-U2OS beta-arrestin-GFP translocation imaging;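 active = mean activation at 20 µM of at least 40%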;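 note: 0% = DMSO without peptide and 100% = 100 nM NTR1 peptide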
# The depositor's hits bear a star; i = inactive; ? = inconclusive; nt = no result given.
SMILES,NTR1 ag,Beta cell apopt,697 NFkB inh,A1 inh,Jurkat NFkB inh,Mdm2 MdmX PPI,Jurkat NFkB conf,697 NFkB conf,Mdm2 MdmX conf,Full FLuc ctr,others
Cc1ccc(C[n+]2c(-c3ccc(C)cc3)cc(-c3ccc(C)cc3)cc2-c2ccc(C)cc2)cc1,30,118*,1,1,99*,100*,67*,nt,98*,8,
C[C@H]1CCC/C=C/C2C[C@H](O)CC2[C@H](O)/C=C/C(=O)O1 (stereo not given in full),3,99*,71*,3,98*,100*,-25,81*,99*,51*,
C=C(C=O)C[C@@H]1C[C@H](O)C2OC3C[C@]4(C)OC5/C=C\CC6OC7C(CC=CCC6OC5CCCC4OC3CC2O1)OC1CC2OC3CC(=O)OC3C[C@@H](C)C[C@@]2(C)OC1C[C@@H]7C (stereo not given in full),23,124*,-143,nt,101*,100*,99*,nt,95*,0,
COc1nc(NC(C)C)nc(NC(C)C)n1,1,1,21,-1,9,-26,nt,nt,nt,nt,
COc1cc(C2c3cc4c(cc3CC3COC(=O)C32)OCO4)cc(OC)c1OC (stereo not given),0,nt,-29,nt,53*,61*,49*,nt,54*,98*,
CCCC[C@@H](C)C[C@@H](C)C(=O)N(C)[C@@H](CC(C)C)C(=O)N[C@H](C(=O)N(C)[C@H](C(=O)N1C[C@@H](O)C[C@H]1C(=O)N1C(=O)C=C[C@@H]1C)C(C)C)C(C)OC(C)=O (stereo not given in full),8,nt,1,nt,91*,95*,93*,nt,97*,55*,
CC(=O)OC(C)(C)/C=C/C(=O)[C@](C)(O)C1[C@H](O)C[C@@]2(C)C3CC=C4C(C[C@H](O)C(=O)C4(C)C)[C@]3(C)C(=O)C[C@]12C (stereo not given in full),0,58,56*,21*,92*,100*,62*,71*,100*,1,
CCCCn1c(O)c(C(CC)=NCc2ccc3c(c2)OCO3)c(=O)[nH]c1=O,4,6,-10,-1,9,-19,nt,nt,nt,nt,
Cc1nc2c(=O)n(C)c(=O)nc-2n(C)n1,0,106*,-30,-1,56*,74*,100*,nt,58*,19,
CC1(C)C[C@H]2C=C(C=O)[C@]3(C=O)C[C@]3(C)[C@H]2C1,2,105*,-153,-1,94*,100*,52*,nt,100*,-1,
C[C@]12CC[C@H](O)C[C@H]1CC[C@@H]1[C@@H]2C[C@@H](O)[C@]2(C)[C@@H](C3=CC(=O)OC3)CC[C@]12O,-2,5,-272,0,98*,73*,74*,-331,73*,34,
COc1cc(C(=S)N2CCOCC2)cc(OC)c1OC(=O)Cc1ccccc1,-1,0,-1,0,7,-7,nt,nt,nt,nt,
Cc1cc(OC(C)C(=O)NCC2CCC(C(=O)O)CC2)c2c3c(c(=O)oc2c1)CCC3 (stereo not given),0,-7,23,0,2,9,nt,nt,nt,nt,
NC(=O)c1cn(C2OC(CO)C(O)C2O)c2ncnc(N)c12 (stereo not given),1,nt,104*,0,100*,100*,97*,106*,99*,1,
Cc1cccc(-c2nc3ccc(C(=O)N4CCC5(CC4)OCCO5)cc3nc2-c2cccc(C)c2)c1,13,-4,7,1,-3,39,nt,nt,nt,nt,
C[C@H]1CCC[C@@H](O)CCC/C=C/c2cc(O)cc(O)c2C(=O)O1,8,-11,43*,1,10,40,nt,13,nt,nt,
O=c1[nH]c(O)c(/C=C2/C=CC(c3cc(Cl)ccc3Cl)=N2)c(=O)[nH]1,46*,-1,36*,0,17,46,nt,7,nt,nt,
CC(C)(C)n1cccc1/C=C1\C(=O)NC(=O)N(c2ccccc2)C1=O,7,nt,-6,0,11,0,nt,nt,nt,nt,
CN(C)C(=O)Oc1noc2cc(Cl)ccc12,-1,-11,7,0,8,15,nt,nt,nt,nt,
COc1ccc(C2(c3cccc(O)c3OC)CCN(C(C)=O)CC2)cc1O,-2,0,13,0,8,-4,nt,nt,nt,nt,
COc1cc2c(c(OC)c1OC)-c1ccc(O)c(=O)cc1C(NC(C)=O)CC2 (stereo not given),4,49,-212,?,55*,69*,1,nt,66*,110*,
CC12CC[C@H]3[C@@H](CCC4(O)C[C@H](O)CCC34/C=N/NC(=O)Cc3ccccc3)C1(O)CCC2C1=CC(=O)OC1 (stereo not given in full),2,-6,-1,-1,-10,-36,nt,nt,nt,nt,
COC(=O)C1CN(C#N)N(c2ccc(Cl)cc2)C12c1ccccc1-c1ccccc12 (stereo not given),8,112*,-62,0,87*,95*,60*,nt,24,nt,
NC(N)=N/N=C/c1ccc(N(c2ccccc2)c2ccccc2)cc1,64*,110*,-8,0,61*,97*,7,nt,100*,30,NTR1 ag confirm=20
CCOC(=O)C1(c2ccccc2)CCN(CCC(=O)Nc2ccc(C(=O)OC)cc2)CC1,0,-2,-6,-1,-8,17,nt,nt,nt,nt,
Cc1c(O)ccc(C(=O)CN2CC(C)OC(C)C2)c1O (stereo not given),0,-7,-9,-1,10,16,nt,nt,nt,nt,
CCOC(=O)COc1ccc2c(c1)c(C(C)=O)c(C)n2Cc1ccccc1,8,-3,24,1,-9,0,nt,nt,nt,nt,
O=C1Nc2ccc(Br)cc2C(c2ccc(Cl)cc2)=NC1O (stereo not given),1,2,4,0,-22,13,nt,nt,nt,nt,
